Data from PubChem BioAssay (NCI).
This is part of a sample that, as a whole, favours compounds with a hit. Of some 83,000 tested, about 20% had one in any assay.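 The test compound was applied at a single concentration to cells in 96-well plates for 48 hours, and percent growth was recorded.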 Calls of active or inactive are those of the source. The calls were made as follows: active = growth percent below 10; inactive = the rest.

Legend:
Experiment in all cases: NCI-60 one-dose screen, 48 h (100 = growth as untreated, 0 = no growth, -100 = all killed)
Details in all cases: 10 µM unless noted
[1] = test system: DU-145 prostate
[2] = test system: K-562 leukemia
[3] = test system: MALME-3M melanoma
[4] = test system: MDA-MB-231 breast
[5] = test system: RXF 393 renal
[6] = test system: SF-268 CNS
[7] = test system: SF-295 CNS
[8] = test system: SF-539 CNS
[9] = test system: UACC-257 melanoma
[10] = test system: M14 melanoma
[11] = test system: HCT-15 colon
[12] = test system: HT29 colon
[13] = test system: SNB-75 CNS
[14] = test system: SNB-19 CNS
[15] = test system: U251 CNS
[16] = test system: PC-3 prostate
[17] = test system: SK-MEL-5 melanoma
[18] = test system: UACC-62 melanoma
[19] = test system: LOX IMVI melanoma
[20] = test system: SK-MEL-28 melanoma

Measured: growth

CCN1C(=O)N(CC)C2C1NC(=S)N2/N=C/c1ccc(C(F)(F)F)cc1 (stereo not given)
inactive: [1] 90.5% | [2] 37% | [3] 44.1% | [4] 66.2% | [5] 52.6% | [6] 77.7% | [7] 66.3% | [8] 79.8% | [9] 78.9% | [10] 53.4% | [11] 39.4% | [12] 43.6% | [13] 48.5% | [14] 73.6% | [15] 70.5% | [16] 59.7% | [17] 52% | [18] 47.4% | [19] 73.2% | [20] 76.3%

CCN(CC)CCCOc1ccc2ncnc(Nc3ccc(Oc4cccc(C(F)(F)F)c4)c(Cl)c3)c2c1
active: [1] 3.42% | [2] -28.6% | [3] -76.2% | [4] -42.2% | [5] -64.9% | [7] -61.7% | [8] -87.5% | [9] -60.5% | [10] -72% | [11] -33.6% | [12] -44.6% | [15] -28.6% | [16] 8.76% | [17] -100% | [18] -33.8% | [19] -100% | [20] -89.1%
inactive: [6] 35.1% | [13] 33.9% | [14] 30.9%

CCOC(=O)/C=C1\S/C(=N\Nc2cc(=O)[nH]c3ccccc23)N(c2ccccc2)C1=O
inactive: [1] 109% | [2] 98.2% | [3] 101% | [4] 97.8% | [5] 103% | [6] 104% | [7] 103% | [8] 96.9% | [9] 107% | [10] 101% | [11] 98.7% | [12] 113% | [13] 80.1% | [14] 100% | [15] 94.2% | [16] 95.4% | [17] 104% | [18] 97% | [19] 97.2% | [20] 110%

C=C1C(=O)O[C@H]2[C@H]1CC/C(COC(=O)/C=C/C(=O)OC/C1=C/CC[C@@]3(C)O[C@H]3[C@H]3OC(=O)C(=C)[C@@H]3CC1)=C\CC[C@@]1(C)O[C@@H]21
inactive: [1] 25.4% | [6] 90.3% | [7] 115% | [8] 82.2% | [9] 60.3% | [10] 27.5% | [11] 13.1% | [13] 95.2% | [14] 90.5% | [15] 76% | [16] 61.1% | [17] 83.1% | [18] 55.1% | [20] 51.8%
active: [2] 5.18% | [3] -27.3% | [4] -7.25% | [5] -11.3% | [12] 8.88% | [19] 3.81%

Oc1c(CN2CCC(N3CCCCC3)CC2)cc(Cc2cc(CN3CCC(N4CCCCC4)CC3)c(O)c3ncccc23)c2cccnc12
inactive: [1] 37.1% | [3] 15.4% | [4] 18.3% | [5] 57.5% | [6] 27.9% | [7] 31.1% | [9] 57.2% | [11] 20.6% | [12] 16% | [13] 54.1% | [14] 36.6% | [15] 24.6% | [16] 17.7% | [17] 34.1% | [20] 31.5%
active: [2] 5.46% | [8] -55.4% | [10] -26% | [18] -18.3% | [19] 4.36%

CCOC(=O)c1[nH]c2c(c1C)-c1[nH]c(=O)c(S(=O)(=O)c3ccccc3)cc1SC2
inactive: [1] 15.4% [100 µM] | [2] 49.8% [100 µM] | [4] 25.6% [100 µM] | [6] 21.8% [100 µM] | [8] 30% [100 µM] | [9] 66.8% [100 µM] | [10] 51.8% [100 µM] | [11] 72.8% [100 µM] | [12] 13.4% [100 µM] | [13] 17% [100 µM] | [14] 94.7% [100 µM] | [15] 31.9% [100 µM] | [17] 35.9% [100 µM] | [18] 21.2% [100 µM] | [19] 50% [100 µM] | [20] 20.7% [100 µM]
active: [3] 4.32% [100 µM] | [5] -5.27% [100 µM] | [7] 8.44% [100 µM] | [16] -29.5% [100 µM]

CCOC(=O)C(Cc1ccc(OC)cc1)C(=O)OCC
inactive: [2] 15.2% | [3] 58.1% | [4] 47.5% | [6] 30.2% | [7] 30.4% | [8] 19.9% | [9] 25.3% | [10] 46.3% | [11] 36.7% | [12] 21.3% | [13] 30.1% | [14] 41.7% | [15] 37.2% | [16] 47.2% | [17] 53.1% | [18] 33.4% | [19] 17% | [20] 51.5%
active: [1] -35.4% | [5] -11.3%

COc1cc(/C=C/C(=O)/C=C(O)/C=C/c2ccc(OC(=O)C34CC5CC(CC(C5)C3)C4)c(OC)c2)ccc1OC(=O)C12CC3CC(CC(C3)C1)C2
inactive: [1] 113% | [2] 106% | [3] 97% | [4] 103% | [5] 106% | [6] 95.6% | [7] 99.2% | [8] 95.2% | [9] 112% | [10] 102% | [11] 99.3% | [12] 104% | [13] 90% | [14] 101% | [15] 104% | [16] 101% | [17] 105% | [18] 98.8% | [19] 95.3% | [20] 100%

O=C(NC1CC(F)C1)c1cc2cccnc2n1-c1ccc(Cl)c(Cl)c1 (stereo not given)
inactive: [1] 106% | [2] 96.3% | [3] 113% | [4] 96.5% | [5] 102% | [6] 91.6% | [7] 95.1% | [8] 98% | [9] 96.9% | [10] 111% | [11] 96.6% | [12] 101% | [13] 89.1% | [14] 95.2% | [15] 93.9% | [16] 89.8% | [17] 98.9% | [18] 83.7% | [19] 89.6% | [20] 117%

CCN1C(=O)N(CC)C2C1NN=c1s/c(=C\c3ccc[nH]3)c(=O)n12 (stereo not given)
inactive: [2] 10.2% | [3] 34.5% | [4] 30.6% | [6] 44.6% | [7] 12.4% | [9] 46.7% | [11] 24.4% | [14] 24.9% | [16] 19.6% | [17] 30% | [18] 25.7% | [19] 43% | [20] 46%
active: [1] -11.9% | [5] -26.6% | [8] -21.5% | [10] -5.38% | [12] -10.4% | [13] -23.6% | [15] 9.08%

COc1cc(-c2nc3sccn3c2-c2ccnc(NCCNS(=O)(=O)c3ccc(Cl)cc3)n2)ccc1F
active: [17] -14.7% | [18] -45.3%
inactive: [1] 32.3% | [2] 13.6% | [3] 31.3% | [4] 69% | [5] 33.2% | [6] 30.6% | [7] 40.5% | [8] 80% | [9] 45.1% | [10] 21.5% | [11] 20.6% | [12] 22.8% | [13] 85.6% | [14] 78.8% | [15] 55.6% | [16] 13.1% | [19] 19.2% | [20] 44.9%

CN1CCN(Cc2ccc(NC(=O)c3cncc(C#Cc4cnc(N)c5ncccc45)c3)cc2C(F)(F)F)CC1
active: [3] -73.5% | [4] -78.7% | [5] -83.9% | [6] -18.1% | [8] -87% | [10] -87% | [11] -30.2% | [12] -50.2% | [13] -76.8% | [15] -37.6% | [17] -91.9% | [18] 6.71% | [19] -83.6% | [20] -86.8%
inactive: [1] 18.1% | [2] 13.9% | [7] 31.2% | [9] 17.1% | [14] 44.3% | [16] 13.6%

Cn1cc(-c2nn3cc(-c4cccs4)nc3s2)c2cc(F)ccc21
active: [10] 6.34% | [12] 7.69%
inactive: [1] 51.1% | [2] 15.5% | [3] 21.2% | [4] 34.5% | [5] 64.4% | [6] 45.2% | [7] 28.2% | [8] 24.3% | [9] 63.4% | [11] 23.5% | [13] 11.9% | [14] 32.1% | [15] 26% | [16] 45.2% | [17] 29.3% | [18] 33.1% | [19] 35.4% | [20] 49.7%

NC(=O)c1cccc([C@@H]2O[C@H](CO)[C@@H](O)[C@H]2O)c1
inactive: [1] 66.5% | [2] 27% | [3] 103% | [4] 55.5% | [5] 73.3% | [6] 48% | [7] 65.7% | [8] 14.4% | [9] 97.7% | [10] 17.1% | [11] 12.8% | [12] 54% | [14] 54.2% | [15] 41.1% | [16] 47.8% | [17] 97.4% | [18] 88.6% | [19] 91.5% | [20] 62.1%
active: [13] 9.91%

Oc1ccc(/C=C/c2ccc(O)cc2)cc1
active: [8] -11.4%
inactive: [1] 56.9% | [2] 69.5% | [3] 58.9% | [4] 80.1% | [5] 62.8% | [6] 42.7% | [7] 88.1% | [9] 72.3% | [10] 65% | [11] 33.3% | [12] 101% | [13] 46.9% | [14] 89.2% | [15] 39.1% | [16] 55.3% | [17] 52% | [18] 37.4% | [19] 44.4% | [20] 76.9%
